# Experimental data taken from PubChem BioAssay (EPA / NIEHS).
# Active and inactive are the calls of the source. Rule for the calls: active = hit-call score of the fitted dose curve at least 0.9, where 1 is the maximum; inactive = score below 0.9.
# Assay: BSK_3C_TissueFactor: BioMAP Diversity Plus: 3C Assay for Tissue Factor Biomarker Activity (AID 2282997)
# Details: BioMAP 3C HUVEC, tissue factor biomarker readout; actives raise or lower the signal
# Method: BSK_3C is a cell-based, multiplexed-readout assay that uses umbilical vein endothelium, a human vascular primary cell, with measurements taken at 24 hours after chemical dosing in a 96-well plate.BSK_3C_TissueFactor is an assay component measured in the BSK_3C assay. It measures Tissue Factor antibody related to regulation of gene expression using ELISA technology.Data from the assay component BSK_3C_TissueFactor was analyzed into 1 assay endpoint. This assay endpoint, BSK_3C_TissueFactor, was analyzed with bidirectional fitting relative to DMSO as the negative control and baseline of activity. Using a type of binding reporter, gain or loss-of-signal activity can be used to understand changes in the signaling as they relate to the gene F3. Furthermore, this assay endpoint can be referred to as a primary readout, because this assay has produced multiple assay endpoints where this one serves a signaling function. To generalize the intended target to other relatable targets, this assay endpoint is annotated to the cytokine intended target family, where the subfamily is coagulation factor.
# The levels of cell surface (or secreted, indicated by the prefix "s") biomarker endpoints were measured by ELISA. Overt cytotoxicity to cells in confluent adherent cultures (all systems other than the BT system) was assessed by measuring total protein levels using sulforhodamine B (SRB) staining in parallel cultures at the time of biomarker measurements, indicated as SRB endpoints. For proliferation assays for adherent cell types, individual cell types are cultured at sub-confluence and relative cell numbers quantified by SRB staining at time points optimized for each system (48 h: 3C and CASM3C systems; 72 h: BT and HDF3CGF systems; 96 h: SAg system). SRB was performed by staining cells with 0.1% SRB after fixation with 10% TCA and reading wells at 560 nm.Viability and proliferation of PBMC (T cells) was quantified by Alamar Blue reduction for the SAg and BT systems. For PBMC viability (referred to as PBMC Cytotoxicity within the assay endpoint names), cells were plated (75,000/well in a 96-well plate) and then chemical samples added for 1 h before addition of activators, SEB and TSST-1 (20 ng/mL final concentration each). Cells were incubated for 90 h. Then, Alamar Blue (20 uL/well) (Invitrogen, Cat DAL1100) was added for 6 h, and the plates were read with a fluorescence microplate reader at 546/580 nm (excitation/emission). For PBMC proliferation, cells were plated and activated as above but incubated for only 16 h prior to addition of Alamar Blue. Plates were read after 6 h.
SMILES,outcome,AC50
[As]#[In],inactive,–
O=P(OCCCl)(OCCCl)OCCCl,inactive,–
CN(C)c1ccccc1,inactive,–
OCCCBr,inactive,–
Nc1ccc([N+](=O)[O-])cc1,inactive,–
CCCCCCCCOC(=O)c1ccc(C(=O)OCCCCCCCC)c(C(=O)OCCCCCCCC)c1,inactive,–
COc1cc(C=O)cc2c1[C@H](COC(N)=O)[C@]1(OC(C)=O)ON2C[C@H]2[C@@H]1N2C(C)=O,–,6.64 µM (active)
CNC(=O)Oc1cccc2c1OC(C)(C)C2,inactive,–
CN(C)[C@@H]1C(=O)C(C(N)=O)=C(O)[C@@]2(O)C(=O)C3=C(O)c4c(O)cccc4[C@@](C)(O)[C@H]3C[C@@H]12,inactive,–
Nc1ccc(Oc2ccc(N)cc2)cc1,inactive,–
CCOC(=O)[C@]1(c2ccccc2)Oc2ccccc2[C@@H]1N,–,20 µM (active)
O=C(Nc1ccccc1)c1ccccc1I,inactive,–
Clc1ccc(C(c2ccc(Cl)cc2)C(Cl)Cl)cc1,–,32.2 µM (active)
Nc1cc(Cl)cc(C(=O)O)c1Cl,inactive,–
O=C1CCCO1,inactive,–
CO[C@@H]1[C@H](OC(=O)NC(=O)CCl)CC[C@]2(CO2)[C@H]1[C@@]1(C)O[C@@H]1CC=C(C)C,–,3.62 µM (active)
CN(C)C(=O)Nc1ccc(Cl)cc1,inactive,–
Cc1ccc(N)c(N)c1,inactive,–
CCN(CC)CCO,inactive,–
CCCCC(CC)COC(=O)c1ccc(C(=O)OCC(CC)CCCC)c(C(=O)OCC(CC)CCCC)c1 (stereo not given),inactive,–

SMILES,outcome,AC50
CCC[CH2][Sn]([Cl])([CH2]CCC)[CH2]CCC,–,0.148 µM (active)
OCCCl,inactive,–
C1=Cc2cccc3cccc1c23,inactive,–
Brc1ccc(Oc2ccccc2)cc1,inactive,–
CC(C)(OOC(C)(C)c1ccccc1)c1ccccc1,–,29 µM (active)
N#CC(Br)(Br)C(N)=O,inactive,–
CC(C)N(Cc1ccccc1)C(=O)C(C)(C)C,inactive,–
Cc1cccc(N)c1N,inactive,–
CCNS(=O)(=O)C(F)(F)C(F)(F)C(F)(F)C(F)(F)C(F)(F)C(F)(F)C(F)(F)C(F)(F)F,inactive,–
ClCCOCCCl,inactive,–
O=C(Oc1ccc(Br)cc1)N1CCN2CCC1CC2,inactive,–
CC(O)CCO (stereo not given),inactive,–
c1ccc(NNc2ccccc2)cc1,inactive,–
OCCOCCO,inactive,–
CN(C)c1ccc(C(=O)c2ccc(N(C)C)cc2)cc1,inactive,–
O=C(N[C@H](c1ccccc1)[C@@H]1CN2CCC1CC2)c1c(Cl)ccc(C(F)(F)F)c1Cl,inactive,–
Cc1ccc([N+](=O)[O-])cc1,inactive,–
COC(=O)Nc1nc2ccccc2[nH]1,inactive,–
Cn1cc(-c2ccccc2)c(=O)c(-c2cccc(C(F)(F)F)c2)c1,inactive,–
Cc1cc(N=Nc2ccccc2C)ccc1N,inactive,–
